Source: PubChem BioAssay (several laboratories)
Only some compounds are listed: those with a hit (about 3.3% of all), similar ones and a draw of the others.
eIF4E 4G PPI – inhibitors of eIF4E and eIF4G interaction in translation initiation | TR-FRET eIF4E-eIF4GI(517-606) binding, 2 h | inhibition, % at 21.7 µM | 220,000 compounds, 0.37% hits | AID 782
Bim-Mcl-1 – inhibitors of Bim-Mcl-1 interaction, human | Q07820 | Bead-based flow cytometry, Bim peptide-Mcl-1 binding | inhibition, % at 10 µM | 190,000 compounds, 0.1% hits | AID 1009; in the data active = inhibition above about 40%
Mcl1 Noxa PPI – disrupts binding of human Mcl-1 to Noxa peptide. inhibition, % at 21.7 µM. 220,000 compounds, 1.5% hits. Q07820. TR-FRET Mcl-1/Noxa peptide binding, 2 h;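 active = compounds that cut the protein-peptide binding signal by more than 50% relative to plate controls in a single-dose test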;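 note: His-tagged Mcl-1 with rhodamine Noxa BH3 peptide and terbium anti-His antibody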
14-3-3 Bad PPI – disrupts binding of bovine 14-3-3 zeta to phospho-Bad peptide; TR-FRET 14-3-3zeta/Dy647-pBad peptide displacement, 1 h; inhibition, % at 21.7 µM; P63103; 220,000 compounds, 0.71% hits;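 active = inhibition above about 70%, limit read from the data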
Mcl1-Bid inh – disrupts binding of human Mcl-1 to Bid peptide | Q07820 | TR-FRET Mcl-1/Bid-Dy647 peptide binding, 1536-well | 220,000 compounds, 0.97% hits | inhibition, % at 21.7 µM | AID 1021;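 active = compounds that cut the binding signal by more than half at the single screening dose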;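 note: His-tagged Mcl-1 with europium anti-His antibody binding Bid BH3 peptide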
NCF1 inh – p47phox (human) inhibition. P14598. p47phox/p22phox peptide binding, fluorescence polarization, 2 h. inhibition, % at 24.7 µM. 220,000 compounds, 0.53% hits. AID 1274
Hits are given with their value; [ ] = dose if it differs, or a comment.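 Rule for the calls, unless noted: active = inhibition above about 30% (limit read from the data); inactive = the rest.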

Results for C=CCN1C=C/C(=C\C=C(C#N)C#N)c2ccccc21 ?
eIF4E 4G PPI: inactive; Bim-Mcl-1: inactive; Mcl1 Noxa PPI: inactive; 14-3-3 Bad PPI: inactive; Mcl1-Bid inh: inactive; NCF1 inh: 83

How did O=C(Nc1cccc(Cl)c1)/C(=C\c1cccnc1)NC(=O)c1ccco1 do in these assays?
eIF4E 4G PPI: inactive; Bim-Mcl-1: inactive; Mcl1 Noxa PPI: inactive; 14-3-3 Bad PPI: inactive; Mcl1-Bid inh: inactive; NCF1 inh: inactive

Results for CCc1ccccc1NC(=S)NCC1CCN(c2ccc(OC)cc2)C1 (centres undefined) ?
eIF4E 4G PPI: inactive; Mcl1 Noxa PPI: inactive; 14-3-3 Bad PPI: inactive; Mcl1-Bid inh: inactive; NCF1 inh: inactive

How did CC1=NNC(=O)C1CCC(=O)N/N=C(\C)c1ccccc1 (centres undefined) do in these assays?
eIF4E 4G PPI: inactive; Bim-Mcl-1: inactive; Mcl1 Noxa PPI: inactive; 14-3-3 Bad PPI: inactive; Mcl1-Bid inh: inactive; NCF1 inh: inactive

What do the screens show for `CCCC(c1nnnn1C1CCCCC1)N1CCN(C2CCCC2)CC1` (centres undefined)?
eIF4E 4G PPI: inactive; Bim-Mcl-1: inactive; Mcl1 Noxa PPI: inactive; 14-3-3 Bad PPI: inactive; Mcl1-Bid inh: 51; NCF1 inh: inactive

How did CCOC(=O)c1ccccc1NC(=O)Cn1cnc2c(nnn2-c2ccc(C)cc2)c1=O do in these assays?
eIF4E 4G PPI: 50; Bim-Mcl-1: inactive; Mcl1 Noxa PPI: inactive; 14-3-3 Bad PPI: inactive; Mcl1-Bid inh: inactive; NCF1 inh: inactive

Results for Cc1cc(C(=O)COC(=O)c2cc(O)c3ccccc3c2O)c(C)n1CC1CCCO1 (centres undefined) ?
eIF4E 4G PPI: inactive; Bim-Mcl-1: inactive; Mcl1 Noxa PPI: 99; 14-3-3 Bad PPI: 73; Mcl1-Bid inh: inactive; NCF1 inh: inactive

What do the screens show for `CCOc1cccc2cc(-c3cn4cc(C)ccc4n3)c(=O)oc12`?
eIF4E 4G PPI: inactive; Bim-Mcl-1: inactive; Mcl1 Noxa PPI: inactive; 14-3-3 Bad PPI: inactive; Mcl1-Bid inh: 80; NCF1 inh: inactive

What do the screens show for `COc1cccc(OC)c1OCCCCc1c(C)n[nH]c1C`?
eIF4E 4G PPI: inactive; Bim-Mcl-1: inactive; Mcl1 Noxa PPI: inactive; 14-3-3 Bad PPI: inactive; Mcl1-Bid inh: inactive; NCF1 inh: inactive

How did CCOc1cc(S(=O)(=O)Nc2ccccn2)ccc1F do in these assays?
eIF4E 4G PPI: inactive; Bim-Mcl-1: 50; Mcl1 Noxa PPI: inactive; 14-3-3 Bad PPI: inactive; Mcl1-Bid inh: inactive; NCF1 inh: inactive

Results for O=C1OC(c2cccs2)=N/C1=C\c1ccc(-c2ccccc2Cl)o1 ?
eIF4E 4G PPI: inactive; Bim-Mcl-1: inactive; Mcl1 Noxa PPI: inactive; 14-3-3 Bad PPI: inactive; Mcl1-Bid inh: inactive; NCF1 inh: 81

What do the screens show for `CCN1C(=O)/C(=C2/Sc3ccc(OC)cc3N2C)SC1=Nc1cccc(O)c1`?
eIF4E 4G PPI: inactive; Bim-Mcl-1: inactive; Mcl1 Noxa PPI: 70.1; 14-3-3 Bad PPI: inactive; Mcl1-Bid inh: 65.1; NCF1 inh: inactive

What do the screens show for `COC(=O)c1ccc(C)c(NC(=O)CCNC(=O)c2ccc([N+](=O)[O-])cc2)c1`?
eIF4E 4G PPI: inactive; Bim-Mcl-1: 46.0; Mcl1 Noxa PPI: inactive; 14-3-3 Bad PPI: inactive; Mcl1-Bid inh: inactive; NCF1 inh: inactive

Results for Cc1cc(C)n2nc(C(=O)NCc3ccccc3)cc2n1 ?
eIF4E 4G PPI: 30; Bim-Mcl-1: inactive; Mcl1 Noxa PPI: inactive; 14-3-3 Bad PPI: inactive; Mcl1-Bid inh: inactive; NCF1 inh: inactive

How did CC(C)C(NC(=O)c1ccc(F)cc1)C(=O)Nc1cccnc1 (centres undefined) do in these assays?
eIF4E 4G PPI: inactive; Bim-Mcl-1: inactive; Mcl1 Noxa PPI: inactive; 14-3-3 Bad PPI: inactive; Mcl1-Bid inh: inactive; NCF1 inh: inactive

How did COc1cccc(/C=N/Nc2nn3cnnc3c3ccccc23)c1O do in these assays?
eIF4E 4G PPI: inactive; Bim-Mcl-1: inactive; Mcl1 Noxa PPI: 53; 14-3-3 Bad PPI: inactive; Mcl1-Bid inh: inactive; NCF1 inh: inactive

What do the screens show for `O=C(c1cccs1)N1CCC(N2CCN(c3ccccc3)CC2)CC1`?
eIF4E 4G PPI: inactive; Bim-Mcl-1: inactive; Mcl1 Noxa PPI: inactive; 14-3-3 Bad PPI: inactive; Mcl1-Bid inh: inactive; NCF1 inh: inactive

Results for COc1cc(CN(C(=O)c2ccco2)c2ccc(C)cc2)ccc1O ?
eIF4E 4G PPI: 36.9[fluorescence artefact?]; Bim-Mcl-1: inactive; Mcl1 Noxa PPI: inactive; 14-3-3 Bad PPI: inactive; Mcl1-Bid inh: inactive; NCF1 inh: inactive

What do the screens show for `CCCC(c1nnnn1Cc1cccs1)N1CCN(C2CCCC2)CC1` (centres undefined)?
eIF4E 4G PPI: inactive; Bim-Mcl-1: inactive; Mcl1 Noxa PPI: inactive; 14-3-3 Bad PPI: inactive; Mcl1-Bid inh: inactive; NCF1 inh: inactive

Results for O=C(COc1ccc(S(=O)(=O)N2CCCCC2)cc1)NCc1cccnc1 ?
eIF4E 4G PPI: inactive; Bim-Mcl-1: inactive; Mcl1 Noxa PPI: inactive; 14-3-3 Bad PPI: inactive; Mcl1-Bid inh: inactive; NCF1 inh: 35

How did COc1ccc(/C=N/NC(=O)c2ccc(COc3cccc4cccnc34)cc2)cc1OC do in these assays?
eIF4E 4G PPI: inactive; Bim-Mcl-1: inactive; Mcl1 Noxa PPI: inactive; 14-3-3 Bad PPI: inactive; Mcl1-Bid inh: inactive; NCF1 inh: inactive

How did COc1ccc(S(=O)(=O)N2CCCC(C(=O)NCc3ccc4c(c3)OCO4)C2)cc1 (centres undefined) do in these assays?
eIF4E 4G PPI: inactive; Mcl1 Noxa PPI: inactive; 14-3-3 Bad PPI: inactive; Mcl1-Bid inh: inactive; NCF1 inh: inactive

What do the screens show for `CCc1c(C)sc(NC(=O)C2CCCCC2C(=O)O)c1C(N)=O` (centres undefined)?
eIF4E 4G PPI: 55.0; Bim-Mcl-1: inactive; Mcl1 Noxa PPI: inactive; 14-3-3 Bad PPI: inactive; Mcl1-Bid inh: inactive; NCF1 inh: inactive

What do the screens show for `O=c1cc(CN2CCN(Cc3ccccc3)CC2)c2cc(Cl)ccc2o1`?
eIF4E 4G PPI: inactive; Bim-Mcl-1: inactive; Mcl1 Noxa PPI: inactive; 14-3-3 Bad PPI: inactive; Mcl1-Bid inh: inactive; NCF1 inh: inactive

How did FC(F)(F)c1ccc2c(c1)N1CCCC1CN2 (centres undefined) do in these assays?
eIF4E 4G PPI: inactive; Bim-Mcl-1: inactive; Mcl1 Noxa PPI: inactive; 14-3-3 Bad PPI: inactive; Mcl1-Bid inh: inactive; NCF1 inh: inactive

Results for Cc1c(Cl)cccc1NC(=O)C(=O)NNC(=O)c1ccccc1F ?
eIF4E 4G PPI: inactive; Bim-Mcl-1: inactive; Mcl1 Noxa PPI: inactive; 14-3-3 Bad PPI: inactive; Mcl1-Bid inh: inactive; NCF1 inh: inactive

Results for COc1cc(N2CCCC2)c(OC)cc1/C=C(/C#N)c1ccc(F)cc1 ?
eIF4E 4G PPI: inactive; Bim-Mcl-1: inactive; Mcl1 Noxa PPI: 72; 14-3-3 Bad PPI: inactive; Mcl1-Bid inh: inactive; NCF1 inh: inactive

Results for COCCN1C(=O)N[C@@H](c2ccco2)C(C(C)=O)=C1C ?
eIF4E 4G PPI: inactive; Bim-Mcl-1: inactive; Mcl1 Noxa PPI: inactive; 14-3-3 Bad PPI: inactive; Mcl1-Bid inh: inactive; NCF1 inh: inactive

What do the screens show for `CCOC(=O)C1CCCN(Cc2ccccc2F)C1` (centres undefined)?
eIF4E 4G PPI: inactive; Bim-Mcl-1: inactive; Mcl1 Noxa PPI: inactive; 14-3-3 Bad PPI: 72.6; Mcl1-Bid inh: inactive; NCF1 inh: inactive
